This note sets out measurements from PubChem BioAssay (NCATS).

The structures appear in SMILES notation. “And” between values parts separate entries of the source, which are not always exact repeats. Equal entries are not always repeated. A number with no mark means an inactive call. Results filed as inconclusive are left out. The source made the active and inactive calls. Unless noted, calls follow the shape of the dose curve; as a rule, active = well fitted curve in the direction sought with a large enough effect; inconclusive = small, poorly fitted or top-dose-only effect, or another doubt; inactive = no such curve, though single readings can be large; an effect the other way counts as inactive or inconclusive.

In experiment [1] the target is Bile acid receptor (Homo sapiens) (UniProt Q96RI1). The experiment is described as follows: qHTS assay for small molecule agonists of farnesoid X receptor signaling (AID 588527; calls by dose curve;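 also: series mostly up to about 77 µM; 0% = vehicle basal and 100% = reference agonist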). The note with it: HEK293T FXR-UAS-bla, beta-lactamase ratio, 16 h; activation: hits give high values. An outline of the steps:
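Read-out: beta-lactamase reporter fluorescence with CCF4 substrate in GeneBLAzer FXR-UAS-bla HEK293T cells, after 16 h compound exposure at 37 C. Response scaled between DMSO basal (0%) and chenodeoxycholic acid at 100 uM (100%).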
(In general: Quantitative high-throughput screening tests each substance at several concentrations.)

Experiment [2] has as its target Peroxisome proliferator-activated receptor delta (Homo sapiens) (UniProt Q03181). In words: qHTS assay for small molecule agonists of peroxisome proliferator-activated receptor delta signaling (AID 588534; calls by dose curve;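 also: 0% = DMSO basal wells and 100% = positive control agonist at 10 µM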). An outline of the steps:
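Cell-based beta-lactamase reporter assay run in agonist mode: cells seeded and incubated 5 hrs at 37 C, compounds added and incubated 18 hrs at 37 C. CCF4 dye fluorescence read after 2 hrs at RT; EC50 and efficacy from Hill fits.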

The target of experiment [3] is Cytochrome P450 3A4 (Homo sapiens) (UniProt P08684). In words: qHTS Assay for Inhibitors and Substrates of Cytochrome P450 3A4 (AID 884). Also: potency is read from the fitted curve at half-maximal effect; nearly all actives have a fitted effect of over 50% in size. An outline of the steps:
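20 nM human CYP3A4 with 25 uM Luciferin-PPXE (at KM) in 200 mM KPO4, preincubated 10 min with compound; NADPH regeneration started a 60 min RT reaction. Luciferin detected by luminescence, normalized to 57 uM ketoconazole as full inhibition.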

Experiment [4] in a line: MultiTox-Fluor Cytotoxicity Assay - LYMP1-001 - Dead Cells (AID 946). Also: potency is read from the fitted curve at half-maximal effect. An outline of the steps: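 Seed 2500 LYMP1-001 cells/well, incubate 5 hr at 37 C; add compound, 16 hr at 37 C; add MultiTox-Fluor reagent, 60 min RT; read dead-cell fluorescence Ex/Em=485/520. Normalize to DMSO and 15 uM tetraoctylammonium bromide.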
Experiment [5] in a line: MultiTox-Fluor Cytotoxicity Assay - LYMP1-001 - Live Cells (AID 947). Also: potency is read from the fitted curve at half-maximal effect.
The nature of experiment [6]: MultiTox-Fluor Cytotoxicity Assay - LYMP1-002 - Dead Cells (AID 960). Also: potency is read from the fitted curve at half-maximal effect; nearly all actives have a fitted effect of over 60% in size. The gist of the method:
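Human lymphoblastoid cells (LYMP1-002), 2500/well in complete medium, were exposed to compounds for 16 hr at 37 C. Dead-cell protease activity was read as bis-AAF-R110 fluorescence (Ex/Em 485/520), normalized to DMSO and 15 uM tetraoctylammonium bromide; AC50 from Hill fits.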

Experiment [7] is described as follows: MultiTox-Fluor Cytotoxicity Assay - LYMP1-003 - Dead Cells (AID 961). Also: potency is read from the fitted curve at half-maximal effect; nearly all actives have a fitted effect of over 70% in size. An outline of the steps:
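LYMP1-003 lymphoblastoid, 2500 cells/well, 5 hr settle then 16 hr cpd at 37 C; MultiTox-Fluor reagent 60 min RT; Ex/Em 485/520 dead-cell signal; norm. DMSO = 0%, 15 uM tetraoctylammonium bromide = 100%; Hill AC50.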

Experiment [8] can be described thus: MultiTox-Fluor Cytotoxicity Assay - LYMP1-003 - Live Cells (AID 962). Also: potency is read from the fitted curve at half-maximal effect. The gist of the method:
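LYMP1-003 human lymphoblastoid cells (2500/well) in complete medium were preincubated 5 hr at 37 C, then exposed to compounds for 16 hr at 37 C. Live-cell protease cleavage of GF-AFC read by fluorescence (Ex/Em 405/510); AC50 from Hill fits.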

Experiment [9] is described as follows: Cell Viability - LYMP1-003 - Assay at 24 hr (AID 963). Also: potency is read from the fitted curve at half-maximal effect. The gist of the method: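 Human lymphoblastoid LYMP1-003 cells (2500/well) were rested 5 hr at 37 C, then exposed to compounds in complete medium for 24 hr at 37 C. Cellular ATP was quantified by CellTiter-Glo luminescence, and AC50 values came from Hill fits of concentration-response data.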
Experiment [10] can be described thus: Cell Viability - LYMP1-003 - Assay at 40 hr (AID 964). Also: potency is read from the fitted curve at half-maximal effect; nearly all actives have a fitted effect of over 60% in size. An outline of the steps: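 Human lymphoblastoid LYMP1-003 cells, 2500/well in complete medium, rested 5 hr at 37 C, then exposed to compounds for 40 hr at 37 C. Viability read as intracellular ATP by CellTiter-Glo luminescence; AC50 from Hill fits of concentration-response data.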
The nature of experiment [11]: Cell Viability - LYMP2-005 (AID 967). Also: potency is read from the fitted curve at half-maximal effect. The gist of the method:
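LYMP2-005 human lymphoblastoid cells (2500/well) were treated with compounds for 24 h at 37 C. Intracellular ATP was then measured by CellTiter-Glo luminescence after 30 min at room temperature. AC50 values came from Hill-equation fits of qHTS concentration-response data.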

Experiment [12] can be described thus: Cell Viability - LYMP2-013 (AID 970). Also: potency is read from the fitted curve at half-maximal effect; nearly all actives have a fitted effect of over 55% in size. The gist of the method: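 Human lymphoblastoid cells, 2500/well, were preincubated 5 hr at 37 C, then treated with compounds for 24 hr at 37 C in complete medium. Intracellular ATP was read by CellTiter-Glo luminescence; AC50 from Hill-equation fits of concentration-response data.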
The nature of experiment [13]: Cell Viability - LYMP2-017 (AID 972). Also: potency is read from the fitted curve at half-maximal effect; nearly all actives have a fitted effect of over 55% in size. An outline of the steps: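 Human lymphoblastoid cells (2500/well) were seeded in complete medium, held 5 hr at 37 C, then exposed to compounds for 24 hr at 37 C. Intracellular ATP was read by CellTiter-Glo luminescence after 30 min at room temperature, with AC50 values from Hill-equation fits.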
Experiment [14] can be described thus: Cell Viability - LYMP2-019 (AID 973). Also: potency is read from the fitted curve at half-maximal effect; nearly all actives have a fitted effect of over 55% in size. The gist of the method: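 Human lymphoblastoid cells were seeded at 2500 cells/well, preincubated 5 hr at 37 C, then exposed to compounds for 24 hr at 37 C in complete medium. Intracellular ATP was measured by CellTiter-Glo luminescence; AC50 from Hill fits.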
A short description of experiment [15]: Cell Viability - LYMP2-021 (AID 974).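 Also: potency is read from the fitted curve at half-maximal effect; compound exposure lasts 24 hours at 37 °C; nearly all actives have a fitted effect of over 55% in size.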 An outline of the steps: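 Human lymphoblastoid cells (2500/well) were preincubated 5 hr at 37 C, then exposed to compounds for 24 hr at 37 C in complete medium. Intracellular ATP was read by CellTiter-Glo luminescence; AC50 came from Hill-equation fits of concentration-response data.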
Experiment [16] is described as follows: Cell Viability - LYMP2-025 (AID 976). Also: potency is read from the fitted curve at half-maximal effect. An outline of the steps:
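Human lymphoblastoid LYMP2-025 cells (2500/well) were pre-incubated 5 hr at 37 C, then treated with compounds for 24 hr at 37 C in complete medium. Viability was read as intracellular ATP by CellTiter-Glo luminescence; AC50 from Hill fits.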

Experiment [17] can be described thus: Cell Viability - LYMP2-002 (AID 977). Also: potency is read from the fitted curve at half-maximal effect. The gist of the method:
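Luminescent ATP readout (CellTiter-Glo, 30 min room temperature) after 24 h compound exposure at 37 C of a human lymphoblastoid line, 2500 cells/well. AC50 values derived by standard Hill fitting of qHTS concentration-response data.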

The nature of experiment [18]: Cell Viability - LYMP2-006 (AID 978). Also: potency is read from the fitted curve at half-maximal effect; nearly all actives have a fitted effect of over 60% in size. The gist of the method:
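Potency values are Hill-fit AC50s for decreases in intracellular ATP (CellTiter-Glo luminescence). LYMP2-006 lymphoblastoid cells, 2500 per well, were exposed to compound in complete culture medium for 24 hr at 37 C.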

Experiment [19] is described as follows: Cell Viability - LYMP2-007 (AID 979).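 Also: potency is read from the fitted curve at half-maximal effect; cells exposed to compound for 24 h before reading; nearly all actives have a fitted effect of over 60% in size.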 An outline of the steps: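 Human lymphoblastoid cells (2500/well) were plated in complete medium, incubated 5 hr at 37 C, then exposed to compounds for 24 hr at 37 C. Intracellular ATP was read by CellTiter-Glo luminescence after 30 min at room temperature; AC50 from Hill fits.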
Experiment [20] is described as follows: Cell Viability - LYMP2-008 (AID 980). An outline of the steps: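 Human lymphoblastoid cells (2500/well) were plated, held 5 hr at 37 C, then exposed to compounds for 24 hr at 37 C in complete medium. Intracellular ATP was read by CellTiter-Glo luminescence; AC50 from Hill-fitted concentration-response.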
Experiment [21] in a line: Cell Viability - LYMP2-010 (AID 981). An outline of the steps:
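Human lymphoblastoid LYMP2-010 cells (2500/well) were preincubated 5 hr at 37 C, then exposed to compounds for 24 hr at 37 C in complete medium. Intracellular ATP was measured by CellTiter-Glo luminescence after 30 min at room temperature; AC50 from Hill-fitted concentration-response.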

Experiment [22] in a line: Cell Viability - LYMP2-012 (AID 982).
Experiment [23] is described as follows: Cell Viability - LYMP2-016 (AID 984). An outline of the steps: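 Cytotoxicity was scored by luminescent ATP content (CellTiter-Glo) after 24 h compound exposure at 37 C of a human lymphoblastoid line at 2500 cells/well. Concentration-response data were fitted to the Hill equation for AC50.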
The nature of experiment [24]: Cell Viability - LYMP2-018 (AID 985).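 Also: potency is read from the fitted curve at half-maximal effect; compound exposure lasted 24 hr at 37 °C; nearly all actives have a fitted effect of over 50% in size.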 The gist of the method:
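Human lymphoblastoid cells (2500/well) were pre-incubated 5 hr at 37 C, then exposed to compounds for 24 hr at 37 C in complete medium. Viability was read as intracellular ATP by CellTiter-Glo luminescence; AC50 values came from Hill-equation fits.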

The nature of experiment [25]: Cell Viability - LYMP2-020 (AID 986). An outline of the steps: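 Human lymphoblastoid cells, 2500/well, were pre-incubated 5 hr at 37 C, then exposed to compounds for 24 hr at 37 C in complete medium. Intracellular ATP was read by CellTiter-Glo luminescence, and AC50 was derived by Hill fitting of concentration-response data.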
A short description of experiment [26]: Cell Viability - LYMP2-026 (AID 989). Also: potency is read from the fitted curve at half-maximal effect; nearly all actives have a fitted effect of over 50% in size. An outline of the steps: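 Human lymphoblastoid cells (2500/well) in complete medium were preincubated 5 hr at 37 C, then exposed to compounds for 24 hr at 37 C. Cellular ATP was read by CellTiter-Glo luminescence; AC50 from Hill-equation fits of concentration-response data.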
The nature of experiment [27]: Cell Viability - LYMP1-002 - Assay at 40 hr (AID 994). The gist of the method:
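Human lymphoblastoid cells, 2500/well in complete medium, were preincubated 5 hr at 37 C, then exposed to compounds for 40 hr at 37 C. Intracellular ATP was read by CellTiter-Glo luminescence after 30 min at room temperature; AC50 from Hill-equation fits.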

Experiment [28] is described as follows: qHTS assay for small molecule antagonists of the retinoid-related orphan receptor gamma (ROR-gamma) signaling pathway - cell viability counter screen (AID 720652; active = well fitted curve in the direction sought with a large enough effect in the repeat runs; an effect the other way counts as inactive or inconclusive;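 also: potency is read from the fitted curve at half-maximal effect; compound exposure lasted 16 hr before ATP read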). The gist of the method: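 Counter screen in CHO cells carrying TET-inducible ROR-gamma and an ROR response element-luciferase reporter; cells plated 5 hr, compound pinned, doxycycline added, then 16 hr at 37 C. Viability read as intracellular ATP by CellTiter-Glo luminescence.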

A short description of experiment [29]: Cell Viability - LYMP2-003 (AID 965).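 Also: potency is read from the fitted curve at half-maximal effect; cells exposed to compounds for 24 h before reading; nearly all actives have a fitted effect of over 50% in size.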 The gist of the method:
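CellTiter-Glo luminescence quantified ATP loss after 24 h compound treatment of LYMP2-003 lymphoblastoid cells at 37 C. Titration series were fitted with the standard Hill equation to give AC50.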

Chain of Peroxisome proliferator-activated receptor delta (Homo sapiens) (Q03181 whole entry, looked up): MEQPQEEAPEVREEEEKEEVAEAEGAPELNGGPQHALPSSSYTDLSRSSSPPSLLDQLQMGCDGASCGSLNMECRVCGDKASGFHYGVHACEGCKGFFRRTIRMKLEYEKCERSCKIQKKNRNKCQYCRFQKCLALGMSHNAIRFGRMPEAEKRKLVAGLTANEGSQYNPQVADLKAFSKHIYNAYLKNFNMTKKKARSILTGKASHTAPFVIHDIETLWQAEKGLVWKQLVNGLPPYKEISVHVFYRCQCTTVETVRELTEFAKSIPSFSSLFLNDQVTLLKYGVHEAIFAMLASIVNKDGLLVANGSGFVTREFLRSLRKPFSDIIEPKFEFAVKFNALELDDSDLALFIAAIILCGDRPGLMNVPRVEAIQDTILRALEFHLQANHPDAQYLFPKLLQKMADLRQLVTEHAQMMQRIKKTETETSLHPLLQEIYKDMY
Chain of Bile acid receptor (Homo sapiens) (Q96RI1 whole entry, looked up): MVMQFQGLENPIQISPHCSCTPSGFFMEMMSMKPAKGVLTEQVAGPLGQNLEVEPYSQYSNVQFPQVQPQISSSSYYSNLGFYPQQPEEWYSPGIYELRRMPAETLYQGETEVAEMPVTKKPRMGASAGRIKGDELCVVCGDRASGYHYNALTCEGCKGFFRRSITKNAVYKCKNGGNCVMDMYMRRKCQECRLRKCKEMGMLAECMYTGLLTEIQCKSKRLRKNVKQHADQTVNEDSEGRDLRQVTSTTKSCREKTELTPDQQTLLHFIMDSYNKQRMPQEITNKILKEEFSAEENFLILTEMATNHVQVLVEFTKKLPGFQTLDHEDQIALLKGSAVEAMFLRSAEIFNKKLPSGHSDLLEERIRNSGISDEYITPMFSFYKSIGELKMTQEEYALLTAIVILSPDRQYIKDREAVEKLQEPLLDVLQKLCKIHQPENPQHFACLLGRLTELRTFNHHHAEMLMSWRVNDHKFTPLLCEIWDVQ
Chain of Cytochrome P450 3A4 (Homo sapiens) (P08684 whole entry, looked up): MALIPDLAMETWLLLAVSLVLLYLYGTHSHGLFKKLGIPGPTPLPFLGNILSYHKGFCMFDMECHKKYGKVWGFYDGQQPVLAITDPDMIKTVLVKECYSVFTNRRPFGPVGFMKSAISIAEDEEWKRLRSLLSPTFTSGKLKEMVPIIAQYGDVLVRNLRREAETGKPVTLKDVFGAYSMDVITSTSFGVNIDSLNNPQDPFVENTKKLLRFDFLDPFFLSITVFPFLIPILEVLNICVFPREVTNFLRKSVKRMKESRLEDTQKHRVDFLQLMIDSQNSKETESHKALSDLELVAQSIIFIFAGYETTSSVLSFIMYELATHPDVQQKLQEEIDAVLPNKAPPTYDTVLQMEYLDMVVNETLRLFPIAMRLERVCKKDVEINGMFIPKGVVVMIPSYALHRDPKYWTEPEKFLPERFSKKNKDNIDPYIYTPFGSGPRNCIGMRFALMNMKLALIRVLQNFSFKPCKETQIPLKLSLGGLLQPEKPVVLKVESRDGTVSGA

Turning to `CC(C)c1cccc(C(C)C)c1`, the activation in experiment [1] is -1.96%. Moreover, in experiment [2], the compound was called inactive.
As to `OC1CCC(C2CCCCC2)CC1` (stereo unspecified), the activation in [1] was 0.637%. Besides, the outcome in experiment [2] was inactive.
The like results for `C=Cc1ccccc1Br` were, in that order, 2.37% and “inactive”.
On to `C=C(C)C(=O)OCCCCCC`, for which the activation in experiment [1] is -1.11%. In experiment [2], the outcome was inactive.
Taken in the same sequence, the figures for `CCCCCCCCCC(=O)OC` were -0.517% and “inactive”.
Taken in the same sequence, the figures for `FC(F)(F)c1cccc(Cl)c1` were -1.67% and “inactive”.
Turning to `O=C1CCC(=O)O1`, in experiment [1], the activation is -2.49%. Further, the call in [2] was inactive.
In the case of `CC(O)CO` (stereo unspecified), in experiment [1], the activation is 1.32% and -0.791%. In addition, the compound was called inactive in experiment [2].
As for `CCCCCCc1ccc(N)cc1`, in experiment [1], the activation was -3.51%. In addition, the compound was classed as inactive in [2].
Taken in the same sequence, the figures for `CCCC(C)CO` (stereo unspecified) were 1.08% and “inactive”.
For `O=c1[nH]c(=O)c2[nH]cnc2[nH]1`, the activation in experiment [1] is -9.18%. The call in [2] was inactive.
With `CC(=O)OCc1ccc2c(c1)OCO2`, the Potency in experiment [3] was 10 µM (active).
In the case of `Cc1ccc2ccc3cccc4ccc1c2c34`, the Potency in [3] was 25.1 µM (active).
On to `CC/C(=C(\c1ccccc1)c1ccc(OCCN(C)C)cc1)c1ccc(O)cc1`, for which the Potency in [4] is 50.1 µM (active); in [5], 50.1 µM (active); in [6] it was 31.6 µM (active); in experiment [7] it was 50.1 µM (active); in [8] it was 50.1 µM (active); in [9], 50.1 µM (active). The Potency was 50.1 µM (active) in experiment [10]; 50.1 µM (active) in experiment [11]; 50.1 µM (active) in experiment [12]; 39.8 µM (active) in experiment [13]; 50.1 µM (active) in experiment [14]; 50.1 µM (active) in experiment [15]. Also, the Potency was 50.1 µM (active) in experiment [16]; 50.1 µM (active) in experiment [17]; 39.8 µM (active) in [18]; 50.1 µM (active) in [19]; 50.1 µM (active) in experiment [20]; 50.1 µM (active) in experiment [21]. For the same compound, the Potency was 50.1 µM (active) in [22]; 50.1 µM (active) in experiment [23]; 39.8 µM (active) in experiment [24]; 50.1 µM (active) in [25]; 39.8 µM (active) in [26]; 50.1 µM (active) in [27]. For the same compound, the Potency in experiment [28] was 75 µM (active).
Consider `Nc1ccc(-c2ccc(N)c(O)c2)cc1O`, for which the Potency in experiment [29] and in experiment [11] was 50.1 µM (active) each time.
